Entries with a potency or affinity are not part of this list. Calls of active or inactive are those of the source.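 The calls were made as follows: active = compounds lowering cell ATP signal with a fitted half-effect dose at most twice the top valid dose; inconclusive = flat curve with 30 to 70% signal loss, or bad fit; inactive = wrong direction, flat within 30%, or weaker than limit.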
experiment: viability loss in HEK293 kidney cells – cell-based, cherry-picks, set 5, cytotoxicity control, dose response (AID 1053117); details: HEK293T viability, CellTiter-Glo ATP luminescence, 72 h; series mostly up to 26 µM;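 also: more negative means greater loss of ATP signal and more cytotoxicity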

SMILES | outcome
C[C@H](CO)N1C[C@H](C)[C@H](CN(C)C(=O)Nc2cccc3ccccc23)Oc2c(NC(=O)Nc3ccc(C(F)(F)F)cc3)cccc2C1=O | inactive
O=C(Nc1ccccc1F)N1C[C@H]2[C@@H](c3ccccc31)[C@@H](CO)N2C(=O)C1CC1 | inactive
COCC(=O)Nc1ccc2c(c1)C(=O)N(C)[C@H]1CC[C@H](CC(=O)NCc3ccccc3Cl)O[C@@H]1CO2 | inactive
COC(=O)c1c(NC(=O)CN2CCN(c3ccccc3Cl)CC2)sc(C)c1C | inactive
O=C(CCC(=O)c1cccs1)NCc1cccnc1 | inactive
O=C(Nc1cc(Sc2nc3ccccc3s2)cc([N+](=O)[O-])c1)c1ccccc1F | inactive
CC(C)NC(=O)N(C)C[C@H]1Oc2ccc(NC(=O)CCN3CCOCC3)cc2C(=O)N([C@H](C)CO)C[C@@H]1C | inactive
Cc1cccc(NC(=O)Nc2ccc(S(=O)(=O)Nc3onc(C)c3C)cc2)c1 | inactive
C[C@@H]1CN([C@@H](C)CO)C(=O)c2cc(-c3ccncc3)cnc2O[C@@H]1CN(C)C(=O)Cc1cccnc1 | inactive
COc1cccc(CNC(=O)CCc2nnc3ccc(NCCCN4CCCC4=O)nn23)c1 | inactive
C[C@@H]1CN([C@@H](C)CO)C(=O)c2cc(-c3ccccc3)cnc2O[C@@H]1CN(C)C(=O)c1cccc(F)c1 | inactive
Cc1ccc(S(=O)(=O)N2CC[C@@H]3[C@H](CO)Nc4ccc(-c5cccc(C(=O)N(C)C)c5)cc4[C@@H]32)cc1 | inactive
COCC(=O)Nc1ccc2c(c1)C(=O)N(C)[C@@H]1CC[C@@H](CC(=O)NCc3ccccc3Cl)O[C@H]1CO2 | inactive
COc1ccccc1CNc1nc(NCc2cnc(C)cn2)c2sccc2n1 | inactive
COc1ccc(CN(C2CCCC2)S(=O)(=O)c2ccc(-n3cnnn3)cc2)cc1OC | inactive
CCN1CCN(C(c2ccccc2)c2nnnn2Cc2ccccc2)CC1 (stereo not drawn) | inactive
Cc1ccc(N(CC(=O)NCc2ccco2)S(=O)(=O)c2ccccc2)cc1 | inactive

SMILES | outcome
C[C@@H]1CN([C@@H](C)CO)C(=O)c2cc(NC(=O)CCCN(C)C)ccc2O[C@@H]1CN(C)Cc1ccc(-c2ccccc2)cc1 | inactive
O=C(c1cccnc1)N1C[C@@H]2[C@H](c3ccccc31)[C@H](CO)N2CC1CCCC1 | inactive
COC(=O)C[C@@H]1CC[C@H]2[C@@H](COc3ccc(NC(=O)Cc4cccs4)cc3C(=O)N2C)O1 | inactive
CO[C@@H]1CN(C)C(=O)c2cc(NC(=O)Nc3ccc(Cl)c(Cl)c3)ccc2OC[C@H](C)NC[C@@H]1C | inactive
S=C(NCC1CCCO1)Nc1ccc(Cl)cc1Cl (stereo not drawn) | inactive
Cc1ccc([N+](=O)[O-])cc1NC(=O)CN(C(=O)c1ccccc1Cl)C1CCCCC1 | inactive
C[C@H]1CN([C@@H](C)CO)C(=O)c2cc(-c3ccccc3)cnc2O[C@H]1CN(C)Cc1ccccc1 | inactive
CC(C)(C)[S@@](=O)N1Cc2cc(C(=O)NCc3ccccc3F)nc(-c3cccc(-c4cncnc4)c3)c2[C@H]1CCO | inactive
COc1ccc(-c2csc(CCn3nc(C)cc3C)n2)cc1OC | inactive
C[C@H](CO)N1C[C@H](C)[C@H](CN(C)Cc2ccc(-c3ccccc3)cc2)Oc2ccc(NC(=O)C3CCCCC3)cc2C1=O | inactive
Cc1ccc(C(O)c2ncc(-c3cccc4ccccc34)[nH]2)cc1F (stereo not drawn) | inactive
c1ccc2[nH]c(SCc3cn4cccnc4n3)nc2c1 | inactive
Cc1cc(C)c(S(=O)(=O)Nn2cnnc2)c(C)c1 | inactive
Cc1ccc(-c2nc3ncccc3o2)cc1NC(=O)c1ccco1 | inactive
Cc1ccc(S(=O)(=O)N2CC3(C)CN(S(=O)(=O)c4ccc(C)cc4)CC(C)(C2)C3=O)cc1 | inactive
COCC(=O)Nc1ccc2c(c1)C(=O)N(C)[C@@H]1CC[C@H](CC(=O)NCc3ccccc3Cl)O[C@H]1CO2 | inactive

— PubChem BioAssay AID1053117 (Broad Institute, 2014)
